According to PubChem BioAssay (NCI):
About 83,000 compounds went through this panel and 20% of them were active in at least one assay; those are over-represented in the sample as a whole.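 Cell lines were cultured in 96-well plates, exposed to a single compound concentration, and assessed for percent growth 48 hours later.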 Unmarked numbers belong to inactive results. Active and inactive are the calls of the source. The calls were made as follows: active = growth percent below 10; inactive = the rest.

Tests used:
Assay in all cases: NCI-60 one-dose screen, 48 h (100 = growth as untreated, 0 = no growth, -100 = all killed)
SR leukemia = conditions: 10 µM unless noted
RPMI-8226 leukemia = conditions: 10 µM unless noted
OVCAR-8 ovarian = conditions: 10 µM unless noted
OVCAR-5 ovarian = conditions: 10 µM unless noted
OVCAR-4 ovarian = conditions: 10 µM unless noted
SK-OV-3 ovarian = conditions: 10 µM unless noted
IGROV1 ovarian = conditions: 10 µM unless noted
OVCAR-3 ovarian = conditions: 10 µM unless noted
HS 578T breast = conditions: 10 µM
NCI/ADR-RES ovarian = conditions: 10 µM unless noted

Row | SMILES | growth (SR leukemia) | growth (RPMI-8226 leukemia) | growth (OVCAR-8 ovarian) | growth (OVCAR-5 ovarian) | growth (OVCAR-4 ovarian) | growth (SK-OV-3 ovarian) | growth (IGROV1 ovarian) | growth (OVCAR-3 ovarian) | growth (HS 578T breast) | growth (NCI/ADR-RES ovarian)
1 | C#CC[C@@H]1C[C@]2(C)[C@H]3CC=C4[C@H]5[C@@H](C)[C@H](C)CC[C@]5(C(=O)NCCCCCCCCN)CC[C@@]4(C)[C@]3(C)CC[C@H]2C(C)(C)[C@H]1OC(C)=O | 3.43% (active) | -45.8% (active) | -33.6% (active) | 108% | -0.477% (active) | 116% | 50.9% | -91.5% (active) | 101% | 65.9%
2 | CC(C)NCCCCCNc1cc(O)cc2cccnc12 | 22.5% | 66.6% | 31.3% | 98.8% | -5.19% (active) | 65.6% | 32.2% | 28.3% | 88.8% | 100%
3 | COc1cc2nccc(Oc3ccc(NC(=O)C4(C(=O)Nc5ccc(F)cc5)CC4)cc3)c2cc1OC(=O)c1ccc(N)cc1 | 9.85% (active) | 10.4% | 51.9% | 31% | 51.7% | 69.6% | 60.7% | 47.5% | -16.9% (active) | 35.5%
4 | Cc1ccc(NC(=O)Cn2nncc2CN2C(=O)CSC2=O)cc1C | 124% | 106% | 102% | 112% | 104% | 89.7% | 111% | 102% | 99.2% | 96.1%
5 | COc1ccc2[nH]cc(C(c3ccc(Cl)cc3)N3CCCC3)c2c1 (stereo not given) | 59.9% | 85.9% | 94.8% | 101% | 104% | 109% | 83.2% | 99.5% | 86.3% | 97.9%
6 | O=c1[nH]cnc2nc[nH]c12 | 48.8% | 93.5% | 76.9% | 98.5% | 94.5% | 121% | 109% | 174% | 123% | 97.8%
7 | C#CCNC(=S)N/N=C(\C)c1ccccn1 | 3.06% (active) | 12.9% | 12.4% | 35.1% | 29.1% | 30.8% | 5.45% (active) | 16.6% | 70.2% | 8.45% (active)
8 | CCOc1ccc([C@@H]2[C@@H](Oc3ccccc3)C(=O)N2c2cc(OC)c(OC)c(OC)c2)cc1 | 5.44% (active) | 5.16% (active) | 24.2% | 43% | 43.9% | 29.6% | 21.5% | -8.31% (active) | 34.6% | 14%
9 | C/C(=N\OC(=O)Nc1cccc(Cl)c1)c1ccccc1 | 74% | 95.8% | 104% | 91% | 94.7% | 108% | 115% | 113% | 86.4% | 108%
10 | CC[C@H](Nc1nc(N)nc(N)c1Cl)c1nc2cccc(NCc3ccc(C(=O)NO)cc3)c2c(=O)n1-c1ccccc1 | -5.94% (active) | 3.83% (active) | -29.1% (active) | 21.9% | 5.36% (active) | -14.4% (active) | -46.6% (active) | -22.1% (active) | 20.9% | 81.8%
11 | NC(=O)c1noc(C(=O)c2ccccc2)c1N | 90.8% | 99.4% | 97.3% | 100% | 89.4% | 107% | 90.4% | 96.9% | 112% | 112%
12 | O=C(O)c1ccccc1N=Cc1ccccc1 | 95.9% | 101% | 106% | 108% | 107% | 104% | 101% | 115% | 106% | 100%
13 | CC(C)c1ccc(Cn2ccc3c4c(N)nc(NC5CC5)nc4ccc32)cc1 | -45.8% (active) | -54.7% (active) | -77.8% (active) | -85.9% (active) | -37.4% (active) | -87.2% (active) | -87.4% (active) | -87.6% (active) | -57.1% (active) | -74.4% (active)
14 | COc1ccc2[nH]c(C(=O)OCc3ccc4cccc(O)c4n3)cc2c1 | -3.51% (active) | -45.9% (active) | 0.942% (active) | -66.6% (active) | -59.2% (active) | 68.4% | -91.2% (active) | -84.8% (active) | -8.82% (active) | -18.9% (active)
